Values joined by “and” are separate entries in the source; they are usually repeats but may differ in a detail not shown here. Identical values can stand only once. Records with an inconclusive call do not appear. More than one record can exist for a structure, and the calls need not agree. Active and inactive are the calls of the source. The calls were made as follows, unless noted: active = hit-call score of the fitted dose curve at least 0.9, where 1 is the maximum; inconclusive = response in the unintended direction; inactive = score below 0.9.
Experiments:
[1] = BSK_3C_VCAM1: BioMAP Diversity Plus: 3C Assay for Vascular cell adhesion molecule 1 (VCAM1) Biomarker Activity (AID 2282999; active = hit-call score of the fitted dose curve at least 0.9, where 1 is the maximum; inactive = score below 0.9); conditions: BioMAP 3C HUVEC, VCAM1 ELISA, cytokine-stimulated; actives raise or lower the signal
Outline: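 HUVEC primary cells, 24 h compound exposure; VCAM-1 by ELISA; gain/loss of signal fitted bidirectionally vs DMSO baseline.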

[2] = BSK_4H_Eotaxin3: BioMAP Diversity Plus: 4H Assay for Eotaxin 3 Biomarker Activity (AID 2283000; active = hit-call score of the fitted dose curve at least 0.9, where 1 is the maximum; inactive = score below 0.9); conditions: primary human endothelial cells (HUVEC); actives raise or lower the signal
Outline: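 Chemicals were added to human umbilical vein endothelium cultures, and Eotaxin-3 was quantified by ELISA at 24 h. Values were derived by bidirectional fitting with DMSO serving as negative control and activity baseline.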

[3] = target: human Peroxisome Proliferator-activated Receptor alpha (PPARa), PPARA (gene 5465) (UniProt Q07869); assay: ATG_PPARa_TRANS: Attagene TRANS-FACTORIAL HepG2 Assay for human Peroxisome Proliferator-activated Receptor alpha (PPARa) (AID 2283001);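 as to AC50: potency for gain of reporter signal over DMSO so agonist or activator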
Chain of human Peroxisome Proliferator-activated Receptor alpha (PPARa), PPARA (gene 5465) (Q07869 whole entry, looked up, the tested form may be a part): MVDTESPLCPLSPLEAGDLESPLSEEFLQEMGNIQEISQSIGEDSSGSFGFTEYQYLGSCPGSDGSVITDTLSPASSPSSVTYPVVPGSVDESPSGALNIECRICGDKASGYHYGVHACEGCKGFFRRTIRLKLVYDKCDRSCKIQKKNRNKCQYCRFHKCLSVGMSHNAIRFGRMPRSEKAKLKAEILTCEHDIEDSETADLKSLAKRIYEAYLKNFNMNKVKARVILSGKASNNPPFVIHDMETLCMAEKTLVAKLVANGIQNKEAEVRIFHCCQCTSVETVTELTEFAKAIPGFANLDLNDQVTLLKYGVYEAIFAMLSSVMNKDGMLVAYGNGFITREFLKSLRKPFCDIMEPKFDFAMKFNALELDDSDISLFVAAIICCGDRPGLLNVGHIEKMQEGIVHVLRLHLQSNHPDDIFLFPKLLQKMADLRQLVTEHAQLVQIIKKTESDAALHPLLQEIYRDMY
Outline: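 Transient HepG2 transfection, GAL4-UAS reporters, NR-Gal4 chimeras; 24 h compound exposure. Readout: reporter transcripts by RT-PCR, 6-FAM primer extension, HpaI digest, capillary electrophoresis. Positive direction vs DMSO baseline.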

[4] = target: human Peroxisome Proliferator-activated Receptor delta (PPARd), PPARD (gene 5467) (UniProt Q03181); assay: ATG_PPARd_TRANS: Attagene TRANS-FACTORIAL HepG2 Assay for human Peroxisome Proliferator-activated Receptor delta (PPARd) (AID 2283002)
Chain of human Peroxisome Proliferator-activated Receptor delta (PPARd), PPARD (gene 5467) (Q03181 whole entry, looked up, the tested form may be a part): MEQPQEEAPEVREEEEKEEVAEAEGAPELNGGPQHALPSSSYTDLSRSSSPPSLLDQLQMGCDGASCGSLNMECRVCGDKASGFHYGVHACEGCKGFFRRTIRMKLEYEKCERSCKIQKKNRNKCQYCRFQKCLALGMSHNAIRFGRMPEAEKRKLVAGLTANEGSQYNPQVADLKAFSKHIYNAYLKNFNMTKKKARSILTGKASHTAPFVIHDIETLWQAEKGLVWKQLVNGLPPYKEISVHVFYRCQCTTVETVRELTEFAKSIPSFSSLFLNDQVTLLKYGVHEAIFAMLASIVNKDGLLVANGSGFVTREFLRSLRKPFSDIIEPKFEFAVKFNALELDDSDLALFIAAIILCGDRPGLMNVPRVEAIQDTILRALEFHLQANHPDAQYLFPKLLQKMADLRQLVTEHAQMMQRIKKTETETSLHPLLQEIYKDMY
Outline: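 Fluorescence from capillary electrophoresis of labelled RT-PCR reporter fragments gives the signal; DMSO sets baseline. Cells: HepG2 transiently carrying GAL4-UAS reporter units plus chimeric nuclear receptor-Gal4 proteins, exposed to chemicals for 24 h.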

[5] = read-out: Intercellular Adhesion Molecule 1 (ICAM1), ICAM1 (gene 3383); assay: BSK_3C_ICAM1: BioMAP Diversity Plus: 3C Assay for Intercellular Adhesion Molecule 1 (ICAM1) Biomarker Activity (AID 2283003; active = hit-call score of the fitted dose curve at least 0.9, where 1 is the maximum; inactive = score below 0.9); conditions: primary human endothelial cells (HUVEC); actives raise or lower the signal
Outline: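 Using DMSO as baseline, bidirectional curve fitting was applied to ICAM-1 ELISA signals from HUVEC in the 3C system, measured 24 h after compound addition.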

[6] = target: human Retinoic Acid Receptor beta (RARb), RARB (gene 5915) (UniProt P10826); assay: ATG_RARb_TRANS: Attagene TRANS-FACTORIAL HepG2 Assay for human Retinoic Acid Receptor beta (AID 2283004)
Chain of human Retinoic Acid Receptor beta (RARb), RARB (gene 5915) (P10826 whole entry, looked up): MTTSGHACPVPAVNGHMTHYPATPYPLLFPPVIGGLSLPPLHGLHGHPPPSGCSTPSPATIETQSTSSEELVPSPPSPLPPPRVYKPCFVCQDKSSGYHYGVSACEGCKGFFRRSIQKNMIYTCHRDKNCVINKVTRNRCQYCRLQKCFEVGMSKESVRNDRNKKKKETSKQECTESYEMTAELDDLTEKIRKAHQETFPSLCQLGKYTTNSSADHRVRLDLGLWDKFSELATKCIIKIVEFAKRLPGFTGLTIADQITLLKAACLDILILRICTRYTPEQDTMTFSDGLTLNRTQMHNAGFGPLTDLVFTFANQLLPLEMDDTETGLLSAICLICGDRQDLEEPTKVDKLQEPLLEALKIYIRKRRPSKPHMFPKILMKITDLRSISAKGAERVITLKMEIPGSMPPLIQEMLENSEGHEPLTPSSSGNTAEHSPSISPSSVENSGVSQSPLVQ
Outline: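 Transient transfection of HepG2 with multiple reporter units → chemical dosing, 24 h → total RNA isolation → RT with oligo(dT) → reporter-specific PCR, 6-FAM primer extension, HpaI digest → capillary electrophoresis. Positive direction vs DMSO control.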

[7] = BSK_3C_Proliferation: Cell Proliferation Assessment in the BioMAP Diversity Plus: 3C Assay (AID 2283006; active = hit-call score of the fitted dose curve at least 0.9, where 1 is the maximum; inactive = score below 0.9;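 as to AC50: potency may reflect either rise or fall in cell number versus DMSO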); conditions: primary human endothelial cells (HUVEC)
Outline: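 Measured here: sulforhodamine B (0.1%) staining of TCA-fixed sub-confluent umbilical vein endothelial cultures 48 h post-dosing, absorbance 560 nm. DMSO served as negative control and baseline; both signal gain and loss were modelled.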

[8] = target: Nuclear receptor subfamily 1 group I member 2 (Homo sapiens) (UniProt O75469); assay: ATG_PXR_TRANS: Attagene TRANS-FACTORIAL HepG2 Assay for human Pregnane X Receptor (PXR) (AID 2283008)
Chain of Nuclear receptor subfamily 1 group I member 2 (Homo sapiens) (O75469 whole entry, looked up, the tested form may be a part): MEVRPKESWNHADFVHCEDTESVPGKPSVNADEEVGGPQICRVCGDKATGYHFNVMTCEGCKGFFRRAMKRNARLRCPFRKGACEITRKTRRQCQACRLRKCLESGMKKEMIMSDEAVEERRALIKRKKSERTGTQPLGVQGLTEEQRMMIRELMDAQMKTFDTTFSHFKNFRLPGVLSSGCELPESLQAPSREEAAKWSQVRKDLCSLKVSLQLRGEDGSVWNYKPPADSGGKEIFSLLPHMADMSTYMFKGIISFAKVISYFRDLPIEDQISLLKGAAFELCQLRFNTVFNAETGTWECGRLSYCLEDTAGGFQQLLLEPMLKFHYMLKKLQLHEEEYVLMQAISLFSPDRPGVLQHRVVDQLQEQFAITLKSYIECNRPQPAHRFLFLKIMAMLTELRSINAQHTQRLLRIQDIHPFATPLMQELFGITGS
Outline: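 HepG2 transfected (FuGene 6) with GAL4-UAS reporter units + PXR-Gal4 chimera; dosed 24 h. Total RNA → oligo(dT) RT → PCR → 6-FAM primer extension → HpaI cut → CE. Gain-of-signal vs DMSO.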

[9] = target: human RAR-related Orphan Receptor gamma (RORg), RORC (gene 6097) (UniProt P51449); assay: ATG_RORg_TRANS: Attagene TRANS-FACTORIAL HepG2 Assay for human RAR-related Orphan Receptor gamma (RORg) (AID 2283011)
Outline: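 First, HepG2 liver cells were transfected with GAL4-UAS-driven reporter constructs and the RORg-Gal4 fusion. Next, they were treated with chemical for 24 h. Finally, reporter mRNA was quantified by RT-PCR and capillary electrophoresis, with upward activity fitted against DMSO.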

[10] = target: Retinoic acid receptor RXR-alpha (Homo sapiens) (UniProt P19793); assay: ATG_RXRa_TRANS: Attagene TRANS-FACTORIAL HepG2 Assay for human Retinoid X Receptor alpha (RXRa) (AID 2283012)
Chain of Retinoic acid receptor RXR-alpha (Homo sapiens) (P19793 whole entry, looked up, the tested form may be a part): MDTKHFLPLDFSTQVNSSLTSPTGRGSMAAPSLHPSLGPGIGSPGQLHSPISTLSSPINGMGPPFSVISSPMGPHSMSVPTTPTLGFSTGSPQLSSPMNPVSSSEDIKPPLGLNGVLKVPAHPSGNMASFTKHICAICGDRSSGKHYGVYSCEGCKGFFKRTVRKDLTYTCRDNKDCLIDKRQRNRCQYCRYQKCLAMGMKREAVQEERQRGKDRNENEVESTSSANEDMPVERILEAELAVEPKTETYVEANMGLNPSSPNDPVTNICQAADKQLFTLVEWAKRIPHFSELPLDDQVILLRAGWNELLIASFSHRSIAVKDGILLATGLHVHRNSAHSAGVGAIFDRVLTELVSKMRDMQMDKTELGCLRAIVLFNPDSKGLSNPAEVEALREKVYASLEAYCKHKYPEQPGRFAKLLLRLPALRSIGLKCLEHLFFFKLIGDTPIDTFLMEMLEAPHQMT
Outline: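 Chimeric NR-GAL4 trans-activation in HepG2, 24 h treatment; reporter transcripts quantified by fluorescence on capillary electrophoresis, analysed for upward change from DMSO.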

[11] = target: human Retinoid X Receptor beta (RXRb), RXRB (gene 6257) (UniProt P28702); assay: ATG_RXRb_TRANS: Attagene TRANS-FACTORIAL HepG2 Assay for human Retinoid X Receptor beta (RXRb) (AID 2283013)
Chain of human Retinoid X Receptor beta (RXRb), RXRB (gene 6257) (P28702 whole entry, looked up, the tested form may be a part): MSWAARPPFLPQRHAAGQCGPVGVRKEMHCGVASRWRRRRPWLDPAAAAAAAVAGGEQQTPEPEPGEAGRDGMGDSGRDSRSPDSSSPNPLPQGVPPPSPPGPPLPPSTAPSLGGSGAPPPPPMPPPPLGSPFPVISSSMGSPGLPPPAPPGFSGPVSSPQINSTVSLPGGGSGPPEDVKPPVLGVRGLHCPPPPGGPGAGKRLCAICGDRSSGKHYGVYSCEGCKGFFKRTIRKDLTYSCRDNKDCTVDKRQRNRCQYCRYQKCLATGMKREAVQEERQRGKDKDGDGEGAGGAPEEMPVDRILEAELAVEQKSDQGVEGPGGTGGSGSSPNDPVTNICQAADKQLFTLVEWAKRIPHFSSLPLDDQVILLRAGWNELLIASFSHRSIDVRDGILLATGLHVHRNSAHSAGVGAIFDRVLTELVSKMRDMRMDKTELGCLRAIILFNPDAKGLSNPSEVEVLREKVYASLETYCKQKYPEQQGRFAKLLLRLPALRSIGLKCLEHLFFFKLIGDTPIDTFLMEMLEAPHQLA
Outline: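 After a 24 h incubation with test chemical, transfected HepG2 cells carrying NR-Gal4 fusions and GAL4-UAS reporter transcription units yield RNA whose reporter cDNA is FAM-labelled, HpaI-cut and sized by capillary electrophoresis; increases over DMSO are scored.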

[12] = target: human Thyroid Receptor alpha (THRa1), THRA (gene 7067) (UniProt P10827); assay: ATG_THRa1_TRANS: Attagene TRANS-FACTORIAL HepG2 Assay for human Thyroid Receptor alpha (THRa1) (AID 2283014)
Chain of human Thyroid Receptor alpha (THRa1), THRA (gene 7067) (P10827 whole entry, looked up, the tested form may be a part): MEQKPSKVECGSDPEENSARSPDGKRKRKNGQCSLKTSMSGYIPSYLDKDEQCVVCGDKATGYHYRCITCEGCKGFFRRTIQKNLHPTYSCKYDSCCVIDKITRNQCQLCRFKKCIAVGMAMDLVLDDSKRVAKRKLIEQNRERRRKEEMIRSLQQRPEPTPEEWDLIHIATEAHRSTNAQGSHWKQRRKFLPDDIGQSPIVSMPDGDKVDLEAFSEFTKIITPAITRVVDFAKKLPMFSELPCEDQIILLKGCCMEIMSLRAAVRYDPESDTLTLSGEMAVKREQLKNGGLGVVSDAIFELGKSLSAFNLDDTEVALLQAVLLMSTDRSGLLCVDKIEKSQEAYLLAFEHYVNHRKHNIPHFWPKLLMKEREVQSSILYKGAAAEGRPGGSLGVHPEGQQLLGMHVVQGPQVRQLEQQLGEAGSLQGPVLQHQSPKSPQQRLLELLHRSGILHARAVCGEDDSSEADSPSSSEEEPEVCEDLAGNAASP
Outline: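 Reporter transcript induction, read by capillary electrophoresis of 6-FAM-labelled RT-PCR products, reflects activity of a transfected THRa1-Gal4 fusion in HepG2 liver cells. Cells were dosed for 24 h; activity was fitted in the positive direction against DMSO.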

[13] = read-out: E-selectin (Homo sapiens) (UniProt P16581); assay: BSK_3C_Eselectin: BioMAP Diversity Plus: 3C Assay for Eselectin Biomarker Activity (AID 2283015; active = hit-call score of the fitted dose curve at least 0.9, where 1 is the maximum; inactive = score below 0.9); conditions: primary human endothelial cells (HUVEC); actives raise or lower the signal
Outline: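 ELISA read-out of E-selectin on endothelial monolayers after 24 h chemical treatment. Human umbilical vein primary cells served as the system, with DMSO defining baseline activity for bidirectional fitting.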

[14] = read-out: Interleukin-1 alpha (IL1a), IL1A (gene 3552); assay: BSK_BE3C_IL1a: BioMAP Diversity Plus: BE3C Assay for Interleukin-1 alpha (IL1a) Biomarker Activity (AID 2283016; active = hit-call score of the fitted dose curve at least 0.9, where 1 is the maximum; inactive = score below 0.9); conditions: primary human bronchial epithelial cells; actives raise or lower the signal
Outline: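 Measured in human lung primary bronchial epithelial cells: IL-1a by ELISA at 24 h after dosing, with bidirectional fitting against DMSO.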

[15] = read-out: Monocyte Chemoattractant Protein-1 (MCP1), CCL2 (gene 6347); assay: BSK_3C_MCP1: BioMAP Diversity Plus: 3C Assay for Monocyte Chemoattractant Protein-1 (MCP1) Biomarker Activity (AID 2283017; active = hit-call score of the fitted dose curve at least 0.9, where 1 is the maximum; inactive = score below 0.9); conditions: primary human endothelial cells (HUVEC); actives raise or lower the signal
Outline: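 ELISA read-out of MCP-1 from human umbilical vein endothelial cell cultures harvested 24 h post-dosing. Gain or loss of signal was fitted relative to DMSO.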

[16] = read-out: Monocyte Chemoattractant Protein-1 (MCP1), CCL2 (gene 6347); assay: BSK_4H_MCP1: BioMAP Diversity Plus: 4H Assay for Monocyte Chemoattractant Protein-1 (MCP1) Biomarker Activity (AID 2283018; active = hit-call score of the fitted dose curve at least 0.9, where 1 is the maximum; inactive = score below 0.9); conditions: primary human endothelial cells (HUVEC); actives raise or lower the signal
Outline: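 Primary human umbilical vein endothelium is exposed to chemical for 24 h before MCP-1 is assayed by ELISA. Concentration-response fitted bidirectionally relative to DMSO.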

[17] = target: Retinoic acid receptor alpha (Homo sapiens) (UniProt P10276); assay: ATG_RARa_TRANS: Attagene TRANS-FACTORIAL HepG2 Assay for human Retinoic Acid Receptor alpha (RARa) (AID 2283005)
Chain of Retinoic acid receptor alpha (Homo sapiens) (P10276 whole entry, looked up, the tested form may be a part): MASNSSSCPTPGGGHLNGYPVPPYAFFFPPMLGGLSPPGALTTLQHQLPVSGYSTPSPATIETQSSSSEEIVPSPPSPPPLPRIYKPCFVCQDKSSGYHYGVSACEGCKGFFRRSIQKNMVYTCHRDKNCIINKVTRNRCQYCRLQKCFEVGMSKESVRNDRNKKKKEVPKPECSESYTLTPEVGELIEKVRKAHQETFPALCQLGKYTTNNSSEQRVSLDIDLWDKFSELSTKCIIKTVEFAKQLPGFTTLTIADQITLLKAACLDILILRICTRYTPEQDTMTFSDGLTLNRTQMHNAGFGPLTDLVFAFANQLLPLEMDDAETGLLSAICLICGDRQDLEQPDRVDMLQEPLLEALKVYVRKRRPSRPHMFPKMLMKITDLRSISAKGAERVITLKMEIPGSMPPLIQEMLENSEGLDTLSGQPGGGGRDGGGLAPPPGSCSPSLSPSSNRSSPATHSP
Outline: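 HepG2 transiently transfected with multiplex GAL4-UAS reporter units including a human RARa–GAL4 chimera; 24 h compound exposure. Reporter mRNA quantified by RT-PCR, 6-FAM labeling and capillary electrophoresis; gain of signal versus DMSO.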

[18] = target: human RAR-related Orphan Receptor beta (RORb), RORB (gene 6096) (UniProt Q92753); assay: ATG_RORb_TRANS: Attagene TRANS-FACTORIAL HepG2 Assay for human RAR-related Orphan Receptor beta (RORb) (AID 2283010)
Outline: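 Multiplexed transcription-factor reporter assay: HepG2 cells transiently carrying NR-Gal4/GAL4-UAS constructs, 24 h treatment, mRNA quantified by RT-PCR plus capillary electrophoresis fluorescence; activity scored as induction over DMSO.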

[19] = target: Peroxisome proliferator-activated receptor gamma (Homo sapiens) (UniProt P37231); assay: ATG_PPARg_TRANS: Attagene TRANS-FACTORIAL HepG2 Assay for human Peroxisome Proliferator-activated Receptor-gamma (PPARg) (AID 2283007)
Outline: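 After 24 h of chemical exposure, transfected HepG2 cells carrying PPARγ-Gal4 chimera reporter constructs are lysed for RNA. Reporter transcripts are measured by RT-PCR and capillary electrophoresis with fluorescent labelling, and gain of signal is fitted versus DMSO.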

[20] = target: human Retinoic Acid Receptor gamma (RARg), RARG (gene 5916) (UniProt P13631); assay: ATG_RARg_TRANS: Attagene TRANS-FACTORIAL HepG2 Assay for human Retinoic Acid Receptor gamma (RARg) (AID 2283009);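 as to AC50: AC50 is for reporter induction above DMSO meaning RARg activation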
Chain of human Retinoic Acid Receptor gamma (RARg), RARG (gene 5916) (P13631 whole entry, looked up, the tested form may be a part): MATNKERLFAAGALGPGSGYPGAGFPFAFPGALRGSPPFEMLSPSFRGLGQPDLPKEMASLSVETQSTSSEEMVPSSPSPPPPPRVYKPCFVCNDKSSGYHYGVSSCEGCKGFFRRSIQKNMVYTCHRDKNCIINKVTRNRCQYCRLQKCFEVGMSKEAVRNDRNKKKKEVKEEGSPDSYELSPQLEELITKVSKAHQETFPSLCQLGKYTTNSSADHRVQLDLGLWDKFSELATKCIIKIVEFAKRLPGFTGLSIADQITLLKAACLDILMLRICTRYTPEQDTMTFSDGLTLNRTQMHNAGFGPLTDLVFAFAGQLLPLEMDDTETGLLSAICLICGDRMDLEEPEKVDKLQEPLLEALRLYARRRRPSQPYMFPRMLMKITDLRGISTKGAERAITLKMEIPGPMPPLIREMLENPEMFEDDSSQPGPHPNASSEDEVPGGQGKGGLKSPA
Outline: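 Gain-of-signal relative to DMSO is reported from fluorescent capillary electrophoresis of RT-PCR reporter products. These came from HepG2 cells expressing transfected RARg-GAL4 chimeras with UAS reporters, harvested 24 h after dosing.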

Measured: AC50

Chain of E-selectin (Homo sapiens) (P16581 whole entry, looked up): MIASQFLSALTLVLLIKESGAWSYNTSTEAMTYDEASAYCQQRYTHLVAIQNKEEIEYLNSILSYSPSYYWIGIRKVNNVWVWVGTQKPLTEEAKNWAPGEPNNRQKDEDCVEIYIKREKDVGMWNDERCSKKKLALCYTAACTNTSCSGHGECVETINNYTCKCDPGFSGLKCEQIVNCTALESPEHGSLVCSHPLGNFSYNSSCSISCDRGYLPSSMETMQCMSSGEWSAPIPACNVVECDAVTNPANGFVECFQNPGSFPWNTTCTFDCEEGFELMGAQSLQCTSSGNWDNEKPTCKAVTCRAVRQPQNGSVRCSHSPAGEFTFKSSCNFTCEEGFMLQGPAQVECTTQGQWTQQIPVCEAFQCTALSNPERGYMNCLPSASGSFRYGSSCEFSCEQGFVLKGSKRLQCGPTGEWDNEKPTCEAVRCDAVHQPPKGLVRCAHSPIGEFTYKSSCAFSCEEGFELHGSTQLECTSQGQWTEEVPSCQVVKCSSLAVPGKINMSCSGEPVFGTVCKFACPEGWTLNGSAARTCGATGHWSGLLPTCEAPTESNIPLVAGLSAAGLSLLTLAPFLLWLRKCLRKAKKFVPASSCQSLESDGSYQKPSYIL

C[C@]12C[C@H](O)[C@H]3[C@@H](CCC4=CC(=O)CC[C@@]43C)[C@@H]1CC[C@@H]2C(=O)CO
active: [7] 29 µM | [8] 27.7 µM and 11.4 µM
inactive: [1] | [2] | [3] | [4] | [5] | [6] | [8] | [9] | [10] | [11] | [12] | [13] | [14] | [15] | [16]

CCCCC(CC)COC(=O)c1ccccc1C(=O)O (stereo not drawn)
not listed: [6] | [15] | [17] | [18] | [19] | [20]
inactive: all other assays above

CCNc1nc(N)nc(Cl)n1
not listed: [9] | [15] | [19] | [20]
inactive: all other assays above

CCCOC(=O)c1ccc(C(=O)OCCC)nc1
not listed: [9] | [15]
inactive: all other assays above

CCOC(=O)c1ccc(O)cc1
active: [3] 20.5 µM
inactive: [1] | [2] | [3] | [4] | [5] | [6] | [17] | [7] | [8] | [20] | [10] | [11] | [12] | [13] | [14] | [16]

c1ccc(Nc2ccccc2)cc1
not listed: [9] | [12] | [18] | [19] | [20]
inactive: all other assays above

CC(=O)S[C@@H]1CC2=CC(=O)CC[C@]2(C)[C@H]2CC[C@@]3(C)[C@@H](CC[C@@]34CCC(=O)O4)[C@H]12
inactive: [3] | [4] | [5] | [8] | [9] | [10] | [12] | [14]
active: [1] 29.5 µM | [2] 36.5 µM | [7] 28 µM | [13] 20 µM | [16] 20 µM

COC(=O)c1c(Cl)nn(C)c1S(=O)(=O)NC(=O)Nc1nc(OC)cc(OC)n1
not listed: [6] | [9] | [10] | [11] | [15] | [17] | [19]
inactive: all other assays above

CC(C)CCCCCCc1ccc(O)cc1
active: [1] 7.98 µM | [2] 10.6 µM | [5] 11.2 µM | [7] 4.54 µM | [20] 14.2 µM | [10] 12.3 µM [middle of 4 runs] | [13] 8.72 µM | [14] 26.7 µM | [16] 7.07 µM
inactive: [3] | [4] | [6] | [17] | [20] | [18] | [12]

OB(O)O
not listed: [11] | [12] | [15] | [19]
inactive: all other assays above

CCCCOC(=O)C(C)Oc1ccc(Oc2ccc(C(F)(F)F)cn2)cc1 (stereo not drawn)
not listed: [15] | [17] | [19] | [20]
inactive: all other assays above

CC(C)(c1ccc(O)cc1)c1ccc(O)cc1
active: [7] 27.4 µM | [11] 4.19 nM
inactive: [1] | [2] | [3] | [4] | [5] | [6] | [17] | [7] | [8] | [20] | [18] | [10] | [11] | [12] | [13] | [14] | [16]

O=C(c1ccc(O)cc1O)c1ccc(O)cc1O
not listed: [15] | [17] | [19]
inactive: all other assays above

CN(C)C(=O)Nc1ccc(Cl)c(Cl)c1
active: [3] 15 µM | [8] 6.84 µM
inactive: [1] | [2] | [3] | [4] | [5] | [6] | [17] | [7] | [8] | [20] | [18] | [9] | [10] | [11] | [12] | [13] | [14] | [15] | [16]

Reference: PubChem BioAssay (EPA / NIEHS)
